Values without a mark were called inactive. Results filed as inconclusive are left out. The source made the active and inactive calls. Unless noted, calls follow the shape of the dose curve; as a rule, active = well fitted curve in the direction sought with a large enough effect in the repeat runs; inconclusive = weak or mixed curves; inactive = no such curve, though single readings can be large; an effect the other way counts as inactive or inconclusive.

Assay [1] is described as follows: qHTS assay to identify small molecule agonists of the estrogen receptor alpha (ER-alpha) signaling pathway in the presence of an antagonist - cell viability counter screen (AID 1259386).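 Also: series mostly up to about 92 µM; cells exposed to compounds for 22 h at 37 °C before the viability read; nearly all actives have a fitted effect of over 30% in size.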 The essentials:
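VM7Luc4E2 cells (endogenous full-length ER-alpha, 4×ERE-luciferase) were held 5 days in phenol red-free medium with 10% charcoal-stripped FBS, plated, then given 10.0nM ICI-182,780 and compounds at 15 concentrations for 22hr at 37C; viability read by CellTiter-Fluor fluorescence.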
Background: In qHTS, concentration-response curves come from the screen itself.

The target of assay [2] is Progesterone receptor (Homo sapiens) (UniProt P06401). Put plainly: qHTS assay to identify small molecule agonists of the progesterone receptor (PR) signaling pathway (AID 1346784; calls by dose curve; also: nearly all actives have a fitted effect of over 30% in size). The essentials:
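Fluorescence from LiveBLAzer B/G FRET substrate cleavage (2 hr, RT) reported PR activation in PR-UAS-bla HEK 293T cells treated 16 hr at 37C/5% CO2 with compounds; medium contained 2% charcoal-stripped FBS.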

Assay [3] in a line: qHTS assay to identify small molecule antagonists of the progesterone receptor (PR) signaling pathway - cell viability counter screen (AID 1346798). Also: series mostly up to about 92 µM; nearly all actives have a fitted effect of over 50% in size. In short, it runs like this: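 CellTiter-Glo luminescence; PR-UAS-bla HEK293T, 3,000 cells/well; compound + R5020, 16 hr, 37C/5% CO2; 30 min RT before read.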
Assay [4] is described as follows: qHTS assay to identify small molecule agonists of the progesterone receptor (PR) signaling pathway - cell viability counter screen (AID 1346799; calls by dose curve; also: nearly all actives have a fitted effect of over 45% in size). In short, it runs like this:
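In parallel with the beta-lactamase readout, cytotoxicity toward PR-UAS-bla HEK293T cells was measured by CellTiter-Glo luminescence following 16 hr compound incubation in 2% charcoal-stripped FBS medium.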

Assay [5] in a line: qHTS assay to identify small molecule antagonists of the TGF-beta/Smad signaling pathway - cell viability counter screen (AID 1346824). Also: nearly all actives have a fitted effect of over 50% in size. In short, it runs like this:
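Cytotoxicity counter-screen run in the same wells as the beta-lactamase Smad reporter read: CellTiter-Glo luminescence after 30 min at room temperature. HEK 293T SBE-bla cells had 5 hr compound exposure at 37 C with TGF-beta1 (0.25 ng/mL stock).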

Assay [6] can be described thus: qHTS assay to identify small molecule agonists of the TGF-beta/Smad signaling pathway - cell viability counter screen (AID 1346829). Also: top concentration of the series differs between compounds; nearly all actives have a fitted effect of over 45% in size. In short, it runs like this: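 Luminescence from CellTiter-Glo, read after a 30 min room-temperature incubation, gives cell viability of SBE-bla HEK 293T cells treated 5 hr with compounds at 37 C.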
A short description of assay [7]: qHTS assay to identify small molecule agonists of the TGF-beta/Smad signaling pathway (AID 1346859; active = well fitted activation curve with a large enough effect in the signal ratio in the repeat runs, not every such curve was filed as active; the % refers to the signal ratio; also: series mostly up to about 77 µM). In short, it runs like this:
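After overnight seeding, SBE-bla HEK 293T cells are dosed with compounds in DMSO and kept 5 hr at 37 C, 5% CO2. LiveBLAzer-type FRET substrate is then applied for 2 hr at room temperature.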

Assay [8] concerns the target Thyrotropin-releasing hormone receptor (Homo sapiens) (UniProt P34981). Put plainly: qHTS assay to identify small molecule antagonists of the thyrotropin-releasing hormone receptor (TRHR) signaling pathway (AID 1346877; active = well fitted inhibition curve with a large enough effect in the repeat runs, not every such curve was filed as active; also: series mostly up to about 51 µM). The essentials: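 TRHR-expressing HEK293 cells were seeded, cultured 18 h at 37 °C, then loaded with calcium dye for 2 h. Compounds were pre-incubated 5 min at room temperature before 1 nM TRH (final) was added, and kinetic fluorescence was recorded for 3 min.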

The target is the same in assay [9]. Put plainly: qHTS assay to identify small molecule agonists of the thyrotropin-releasing hormone receptor (TRHR) signaling pathway (AID 1346891; calls by dose curve; also: series mostly up to about 58 µM). The essentials: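 Compounds were tested as agonists at 15 concentrations, in triplicate, on TRHR-Hek293 cells; calcium-sensitive dye fluorescence was recorded for 3 min following addition.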
The nature of assay [10]: Caspase-3/7 induction in HepG2 cells by small molecules, qHTS assay (AID 1346978). Also: nearly all actives have a fitted effect of over 15% in size. In short, it runs like this:
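Caspase-3/7 induction was measured by Caspase-Glo 3/7 luminescence (30 min, room temperature) after a 17 hr compound exposure of wild-type HepG2 cells seeded at 2,000 per well and pre-incubated 5 hr.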

Assay [11] is described as follows: Caspase-3/7 induction in CHO-K1 cells by small molecules, qHTS cell viability counter screen (AID 1346979). Also: nearly all actives have a fitted effect of over 35% in size. The essentials:
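Viability readout by fluorescence (CellTiter-Fluor) on wild-type CHO-K1 cells exposed for 16hr at 37C and 5% CO2 to compounds delivered in DMSO; reagent incubated 1hr before reading.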

The nature of assay [12]: Caspase-3/7 induction in CHO-K1 cells by small molecules, qHTS assay (AID 1346980). Also: nearly all actives have a fitted effect of over 15% in size. In short, it runs like this:
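Luminescent Caspase-Glo 3/7 read (30min, room temperature) quantified apoptosis induction. Cells were wild-type CHO-K1, treated with compound for 17hr at 37 C and 5% CO2.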

Assay [13] is described as follows: Caspase-3/7 induction in HepG2 cells by small molecules, qHTS cell viability counter screen (AID 1346981). Also: series mostly up to about 92 µM; nearly all actives have a fitted effect of over 30% in size. In short, it runs like this: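 Wild-type HepG2 cells (2,000/well) were allowed to settle for 5 hr at 37 C, 5% CO2, then dosed with compounds in DMSO by pin transfer. After 16 hr at 37 C, CellTiter-Fluor was added and fluorescence read 1 hr later.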
Assay [14] concerns the target Nuclear receptor subfamily 1 group I member 2 (Homo sapiens) (UniProt O75469). Briefly: Human pregnane X receptor (PXR) small molecule agonists, qHTS assay (AID 1346982). Also: nearly all actives have a fitted effect of over 35% in size. Also: potency is read from the fitted curve at half-maximal effect. In short, it runs like this: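 PXR-Luc HepG2 cells (CYP3A4 promoter-driven luciferase) were seeded in medium with 5% charcoal-stripped FBS, left 5 hr at 37 C, then exposed to compounds in DMSO for 24 hr. Luminescence was read after ONE-Glo addition.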

Assay [15] concerns the target Nuclear receptor subfamily 1 group I member 2 (Rattus norvegicus) (UniProt Q9R1A7). Briefly: Rat pregnane X receptor (rPXR) activation by small molecules, qHTS assay (AID 1346983). Also: nearly all actives have a fitted effect of over 20% in size. Particulars: rPXR luciferase reporter cells, One-Glo luminescence, 24 h; hits give high values. The essentials:
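Luminescent readout (One-Glo luciferase, 30 min room temperature) followed 24 hr compound treatment at 37 C of rPXR cells plated 2,000 per well and preincubated 5hr; qHTS format with compounds delivered in DMSO.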

Assay [16] deals with Nuclear receptor subfamily 1 group I member 2 (Homo sapiens) (UniProt O75469). Briefly: CYP3A4 induction through human pregnane X receptor (PXR) by small molecules, qHTS assay (AID 1346984). Also: nearly all actives have a fitted effect of over 40% in size. Also: potency is read from the fitted curve at half-maximal effect. The essentials:
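DPX-2 cells (HepG2 co-transfected with PXR and CYP3A4 promoter-luciferase) treated with compounds 24 h at 37C; luciferin-IPA CYP3A4 substrate 3uM final added for 3 h, then One-Glo; luminescence read. qHTS format.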

Assay [17] deals with Progesterone receptor (Homo sapiens) (UniProt P06401). Put plainly: qHTS assay to identify small molecule antagonists of the progesterone receptor (PR) signaling pathway (AID 1346795; active = well fitted inhibition curve with a large enough effect in the signal ratio in the repeat runs, not every such curve was filed as active; the % refers to the signal ratio). In short, it runs like this:
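Fluorescence intensity measured 2 hr after adding beta-lactamase FRET substrate to PR-UAS-bla HEK293T cells that had been co-treated 16 hr with compound and 1 nM R5020 (final concentration) in 2% charcoal-stripped FBS.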

The target of assay [18] is Nuclear receptor subfamily 1 group I member 2 (Homo sapiens) (UniProt O75469). Briefly: Human pregnane X receptor (PXR) activation by small molecules, qHTS assay (AID 1346985). Also: nearly all actives have a fitted effect of over 40% in size. Also: potency is read from the fitted curve at half-maximal effect. In short, it runs like this: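 DPX-2 cells (HepG2 co-transfected with a PXR response element and a CYP3A4-promoter luciferase construct) were seeded at 2,000 per well, rested 5 hr at 37C, then exposed to DMSO-dissolved compounds for 24 hr. Activation was read as luciferase luminescence.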
Sequence of Nuclear receptor subfamily 1 group I member 2 (Homo sapiens) (O75469 whole entry, looked up): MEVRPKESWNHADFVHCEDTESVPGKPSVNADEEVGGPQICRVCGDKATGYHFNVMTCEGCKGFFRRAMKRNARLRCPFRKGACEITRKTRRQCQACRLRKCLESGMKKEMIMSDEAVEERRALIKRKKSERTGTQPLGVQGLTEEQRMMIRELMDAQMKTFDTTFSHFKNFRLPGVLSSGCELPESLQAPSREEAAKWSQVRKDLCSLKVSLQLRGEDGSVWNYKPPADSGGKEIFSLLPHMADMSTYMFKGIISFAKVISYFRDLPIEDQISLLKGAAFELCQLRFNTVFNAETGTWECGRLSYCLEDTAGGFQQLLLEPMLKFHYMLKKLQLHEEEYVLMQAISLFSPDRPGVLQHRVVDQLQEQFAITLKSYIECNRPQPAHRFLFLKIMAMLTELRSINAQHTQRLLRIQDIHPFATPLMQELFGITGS

The nature of assay [19]: Human pregnane X receptor (PXR) small molecule agonists, qHTS cell viability counter screen (AID 1346977). Also: nearly all actives have a fitted effect of over 50% in size. The essentials: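 Viability counter screen: CellTiter-Fluor signal in PXR-Luc HepG2 cells, 24hr compound exposure, 37C, 5% CO2.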
% is scaled to controls: 0 for no effect and ±100 for the full control effect.

Sequence of Progesterone receptor (Homo sapiens) (P06401 whole entry, looked up): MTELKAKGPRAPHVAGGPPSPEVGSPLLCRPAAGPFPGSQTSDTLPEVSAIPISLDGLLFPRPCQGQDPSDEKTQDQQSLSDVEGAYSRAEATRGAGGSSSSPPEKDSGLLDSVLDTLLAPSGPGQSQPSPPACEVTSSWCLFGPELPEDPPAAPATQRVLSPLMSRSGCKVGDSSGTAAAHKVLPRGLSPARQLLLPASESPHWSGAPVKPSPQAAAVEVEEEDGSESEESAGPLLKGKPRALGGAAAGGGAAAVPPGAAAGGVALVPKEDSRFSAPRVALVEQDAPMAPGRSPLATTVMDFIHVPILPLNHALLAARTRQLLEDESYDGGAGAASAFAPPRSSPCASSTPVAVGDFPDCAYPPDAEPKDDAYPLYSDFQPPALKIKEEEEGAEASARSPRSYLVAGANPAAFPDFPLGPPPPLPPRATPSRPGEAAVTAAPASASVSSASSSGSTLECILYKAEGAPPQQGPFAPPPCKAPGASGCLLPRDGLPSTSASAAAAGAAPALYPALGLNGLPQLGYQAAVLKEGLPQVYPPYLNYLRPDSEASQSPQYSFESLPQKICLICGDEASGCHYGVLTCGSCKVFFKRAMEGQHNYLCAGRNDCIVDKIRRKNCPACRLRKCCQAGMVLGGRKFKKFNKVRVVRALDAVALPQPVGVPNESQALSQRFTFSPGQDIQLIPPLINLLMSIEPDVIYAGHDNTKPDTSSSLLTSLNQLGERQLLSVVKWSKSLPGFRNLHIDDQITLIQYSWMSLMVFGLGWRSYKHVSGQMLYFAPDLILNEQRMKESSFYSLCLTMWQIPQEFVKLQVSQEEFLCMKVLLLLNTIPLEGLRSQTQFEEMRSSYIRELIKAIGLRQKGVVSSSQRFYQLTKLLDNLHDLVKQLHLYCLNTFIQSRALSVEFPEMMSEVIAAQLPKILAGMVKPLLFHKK
Sequence of Thyrotropin-releasing hormone receptor (Homo sapiens) (P34981 whole entry, looked up): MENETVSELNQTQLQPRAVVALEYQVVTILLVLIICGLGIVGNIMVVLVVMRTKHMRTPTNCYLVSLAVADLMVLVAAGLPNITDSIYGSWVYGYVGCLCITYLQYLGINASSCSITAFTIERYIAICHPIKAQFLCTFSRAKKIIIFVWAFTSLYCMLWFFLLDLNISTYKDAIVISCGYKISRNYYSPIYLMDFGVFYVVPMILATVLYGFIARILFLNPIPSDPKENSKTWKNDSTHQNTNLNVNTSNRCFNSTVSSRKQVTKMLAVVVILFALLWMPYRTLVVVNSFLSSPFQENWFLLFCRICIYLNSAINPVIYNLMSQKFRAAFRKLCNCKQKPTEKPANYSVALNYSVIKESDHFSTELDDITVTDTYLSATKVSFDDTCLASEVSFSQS
Sequence of Nuclear receptor subfamily 1 group I member 2 (Rattus norvegicus) (Q9R1A7 whole entry, looked up): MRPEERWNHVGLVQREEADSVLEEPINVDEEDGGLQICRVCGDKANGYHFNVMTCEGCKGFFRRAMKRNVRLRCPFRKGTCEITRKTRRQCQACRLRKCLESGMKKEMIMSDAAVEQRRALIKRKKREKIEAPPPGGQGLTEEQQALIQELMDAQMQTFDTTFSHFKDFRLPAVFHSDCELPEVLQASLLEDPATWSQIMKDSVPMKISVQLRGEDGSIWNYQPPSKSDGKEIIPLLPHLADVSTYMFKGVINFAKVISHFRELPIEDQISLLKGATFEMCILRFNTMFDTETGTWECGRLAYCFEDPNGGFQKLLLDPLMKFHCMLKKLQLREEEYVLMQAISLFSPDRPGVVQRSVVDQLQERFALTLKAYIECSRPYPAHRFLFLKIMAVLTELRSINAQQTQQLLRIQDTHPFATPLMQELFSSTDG

Regarding `OC(CCN1CCCCC1)(c1ccccc1)C1CC2C=CC1C2` (configuration not stated), the Potency result in [1], in assay [2], in assay [3], in assay [4], in assay [5] and in [10] was “inactive” each time. Besides, the Potency entry in [11] and in assay [13] was “inactive” throughout. Further, the molecule was classed as inactive in [6], in assay [7], in assay [8], in assay [9] and in [12]. The Potency in assay [14] is 10.6 µM (active); in assay [16] it was 28.2 µM (active). In [15], the max activation is -2.76%.

For the molecule `CC(=O)Nc1c(I)cc(I)c(C(=O)O)c1I`, the Potency entry in assay [1], in assay [2], in assay [17], in assay [3], in assay [4] and in [5] was “inactive” each time. The Potency result in assay [10], in assay [11], in [13], in [14], in assay [16] and in assay [18] was “inactive” each time. The molecule was called inactive in [6], in assay [7] and in [12]. The max activation in assay [15] is -2.53%.

Turning to `O=C(CCCN1CCC(O)(c2cccc(C(F)(F)F)c2)CC1)c1ccc(F)cc1`, the Potency entry in assay [1], in assay [2], in [3], in [5], in assay [19] and in [10] was “inactive” throughout. Also, the Potency result in assay [11], in assay [13] and in assay [14] was “inactive” each time. Also, the outcome in [6], in assay [7], in assay [8], in assay [9] and in assay [12] was inactive. Further, the max activation in [15] is 1.11%. The Potency was 4.47 µM (active) in assay [16] and 12.6 µM (active) in assay [18].

`Cc1c(O)cccc1O`: the Potency entry in assay [1], in [2], in assay [17], in [3], in assay [4] and in assay [5] was “inactive” in each case. For the same molecule, the Potency result in assay [19], in [10], in [11], in assay [13] and in assay [14] was “inactive” in each case. The outcome in assay [6], in [7], in assay [8], in [9] and in assay [12] was inactive.

Regarding `O=C(CCCN1CCN(c2ccccn2)CC1)c1ccc(F)cc1`, the Potency entry in [2], in assay [3], in assay [4], in assay [5], in [19] and in assay [11] was “inactive” in each case. For the same molecule, the Potency entry in assay [13] was “inactive”. The molecule was called inactive in assay [6], in [7], in assay [8], in assay [9] and in assay [12]. The Potency was 6.68 µM (active) in assay [14], 12.6 µM (active) in assay [16] and 10 µM (active) in assay [18]. In addition, the max activation in assay [15] was 0.0374%.

Turning to `CC/C=C\CC/C=C/CO`, the Potency entry in assay [1], in assay [2], in assay [17], in assay [3], in [4] and in [5] was “inactive” in each case. The Potency result in [19], in assay [10], in assay [11], in [13] and in assay [14] was “inactive” in each case. In addition, the molecule was classed as inactive in assay [6], in [7], in assay [8], in assay [9] and in assay [12].

The record behind these values is PubChem BioAssay (Tox21).
